Bioassay records (PubChem)
Most compounds without a hit are left out; they make up all but 3.8% or so of the library.
GCN5L2 inh: GCN5L2 (KAT2A) acetyltransferase inhibition. Q92830. GCN5L2 HAT assay, ThioGlo1 CoA-SH fluorescence. Potency, µM (doses to about 58.9 µM), inactives show top-dose activity change, negative = inhibition, actives largely listed as inhibitors. hit rate 0.21% among 390,000
Target sequence (Q92830 whole entry, looked up): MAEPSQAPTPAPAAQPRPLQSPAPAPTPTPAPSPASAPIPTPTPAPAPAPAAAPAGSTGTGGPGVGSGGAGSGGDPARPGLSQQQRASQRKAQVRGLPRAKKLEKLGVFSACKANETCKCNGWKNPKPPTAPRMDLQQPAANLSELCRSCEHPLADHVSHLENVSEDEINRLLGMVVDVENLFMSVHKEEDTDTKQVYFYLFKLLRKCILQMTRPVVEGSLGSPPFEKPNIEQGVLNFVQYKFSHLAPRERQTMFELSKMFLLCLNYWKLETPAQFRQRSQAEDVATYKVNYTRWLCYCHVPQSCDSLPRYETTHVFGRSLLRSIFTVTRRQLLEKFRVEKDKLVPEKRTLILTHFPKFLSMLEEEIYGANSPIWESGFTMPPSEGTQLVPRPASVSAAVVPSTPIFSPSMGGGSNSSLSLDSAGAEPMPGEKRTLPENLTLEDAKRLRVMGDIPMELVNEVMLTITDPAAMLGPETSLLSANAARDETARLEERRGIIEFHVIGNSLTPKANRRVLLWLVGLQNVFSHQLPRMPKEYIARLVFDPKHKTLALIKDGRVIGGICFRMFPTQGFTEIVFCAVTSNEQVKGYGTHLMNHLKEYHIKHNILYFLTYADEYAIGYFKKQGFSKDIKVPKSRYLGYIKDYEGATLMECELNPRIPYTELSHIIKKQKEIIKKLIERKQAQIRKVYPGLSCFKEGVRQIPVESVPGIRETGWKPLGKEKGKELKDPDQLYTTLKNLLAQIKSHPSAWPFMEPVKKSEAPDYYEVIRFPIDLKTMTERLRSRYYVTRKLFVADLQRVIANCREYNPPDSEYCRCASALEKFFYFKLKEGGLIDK
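Preincubate 20nM GCN5L2 with compound 15 min, RT → add 50uM ThioGlo1 + 75uM H3(1-25) + 70uM acetyl-CoA → read fluorescence 0 and 20 min. Primary qHTS; fluorescent artifacts likely.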
TrxR1 substrate: rat thioredoxin reductase 1 substrate activity | purified TrxR1 substrate turnover, NADPH consumption readout | Potency, µM (series often up to 114 µM), without a hit: at the highest dose activity change, negative = substrate turnover | hit rate 0.01% among 390,000 | AID 588456; note: nearly all actives have a fitted effect of over 50% in size
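Rat TrxR1, dispensed at 90 nM, was prereduced with 400 uM NADPH (final) for 5 min at ~22 deg C, then incubated with compound 15 min before 400 uM selenite. A first-read NADPH fluorescence drop versus no-compound background flagged substrates.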
VDR inh: blocks the human vitamin D receptor. Potency, µM, for inactives: max response, negative = inhibition, usual class: inhibitors. hit rate 0.93% among 400,000. VDR-SRC2-3 peptide fluorescence polarization, 2 h
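Two reagent solutions held at 4 deg C in the dark were dispensed, compounds pinned at 23 nl, and the mixture incubated 2 h at room temperature. Read-out: fluorescence polarization of VDR–SRC2-3 peptide binding.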
rTrxR1 inhibitor: rat TrxR1 inhibition. O89049. recombinant rTrxR1, NADPH fluorescence consumption, selenite substrate. Potency, µM (top dose mostly 114 µM), for the others: top-dose activity change, negative = inhibition, hits mostly inhibitors. hit rate 1% among 390,000. AID 588453; note: nearly all actives have a fitted effect of over 65% in size
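Rat TrxR1 (90 nM in the dispensed reagent) was pre-reduced with 400 uM NADPH for 5 min at room temperature, then incubated with compound for 15 min. After 400 uM selenite was added, NADPH fluorescence (Ex 340/Em 450 nm) was followed for 8 min.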
Sfp inh: inhibitors of Bacillus subtilis Sfp phosphopantetheinyl transferase | Q9F4F7 | Biochemical Sfp PPTase activity, qHTS | Potency, µM, for the others: largest response in the series, negative = inhibition, most hits filed as inhibitors | hit rate 3.5% among 310,000 | AID 1490;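 note: the enzyme is Sfp with the accession as filed and its product quenches rhodamine fluorescence; 0% = enzyme reaction without inhibitor and -100% = no enzyme wells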
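Compounds were incubated with enzyme (final 15 nM) for 15 min at room temperature before substrate addition started the reaction. Fluorescence at 525 nm excitation, 598 nm emission was recorded immediately and after 30 minutes.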
GLS inhibitor: blocks human kidney-isoform glutaminase activity. GLS enzymatic activity, qHTS titration. Potency, µM (top dose mostly 45.5 µM), for inactives: at the highest dose activity change, negative = inhibition, hits mostly inhibitors. hit rate 0.21% among 410,000. AID 624170
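Coupled fluorescence readout: glutamate oxidase/HRP/Amplex Red detect glutamate formed by hKGA from L-glutamine (1 mM solution added). Buffer 45 mM KH2PO4 pH 8.2, 0.02% Tween-20; reads at t0 and 30 min RT.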
* hit, by the source's call; i = inactive; ? = inconclusive; / = not tested or not shown; ! = not active in a repeat; [ ] = remark or other dose. Calls come from the whole dose curve; as a rule, active = well fitted curve in the direction sought with a large enough effect; inconclusive = small, poorly fitted or top-dose-only effect, or another doubt; inactive = no such curve, though single readings can be large; an effect the other way counts as inactive or inconclusive. Unless noted, % is set by controls: 0 for no effect and ±100 for the full control effect; potency is the fitted concentration of half-maximal effect.

SMILES | GCN5L2 inh | TrxR1 substrate | VDR inh | rTrxR1 inhibitor | Sfp inh | GLS inhibitor
CC(C)c1cc[n+](-c2nc([O-])sc2C=O)cc1 | -23% | 8%[57.1 µM] | 13% | 12%[57.1 µM] | 40µM* | 10%
CCOP(=O)(OCC)c1nc(-c2ccccc2)oc1N1CCCCC1 | -3% | 472% | -14% | -20% | 3% | -6%
Nc1ccc2nc3c(=O)n(CCc4ccccc4)c(=O)[nH]c3nc2c1 | -25% | 0%[57.1 µM] | -3% | 10%[57.1 µM] | -18% | 3%
CS(=O)(=O)Nc1ccccc1Oc1ccccc1 | -2% | -12% | -6% | -9% | 9% | 1%
Brc1ccccc1C1=Nn2c(nnc2-c2ccccc2)SC1 | -5% | -7% | -10% | -5% | 79µM* | 7%
CCn1c2ccccc2c2cc(CN3CCN(C(=O)c4ccco4)CC3)ccc21 | -8% | -6%[57.1 µM] | -9% | 8%[57.1 µM] | 56µM* | -12%
S=c1[nH]c(-c2ccccc2)cn1/N=C/c1ccncc1 | -11% | 6% | -3% | -21% | 79µM* | 10µM*
O=C(Cn1ncn2c(cc3ccccc32)c1=O)NCc1ccco1 | -21% | 11% | 2% | ? | 22µM* | 27%
COc1cccc(F)c1C(C[N+](=O)[O-])c1c(N)n(C)c(=O)n(C)c1=O (stereo not drawn) | -27% | -1% | 79µM* | ? | -3% | 2%
COc1ccc2c(Cl)c(C(=O)NN)sc2c1 | -8% | 9% | -10% | 11% | -4% | -11%
CCOc1ccccc1Nc1ccc(C(=O)O)cc1NC(C)=O | -7% | -9% | -19% | 1%[57.1 µM] | 56µM* | 16%
CCC1CCCCN1CCCNC(=O)Cn1ncc2c(C)n(Cc3ccccc3Cl)c(C)c2c1=O (stereo not drawn) | -1% | 0% | -11% | 22% | 2% | 1%
O=C(N/N=C/C=C/c1ccco1)c1cccc([N+](=O)[O-])c1 | -1% | -6% | -2% | ? | -21% | -8%
CCS(=O)(=O)CCSc1nc2ccccc2o1 | -26% | 10% | 7% | 15% | 14% | -2%
Brc1ccc(-c2ccc(CNCc3ccccn3)o2)cc1 | 2% | -3% | -28% | -8% | -16% | 4%
CCCCN1C(=O)C2ON(c3ccccc3C)C(c3ccco3)C2C1=O (stereo not drawn) | -8% | -2% | -5% | 25% | 11% | -2%
NNc1nc(C(F)(F)F)nc2ccccc12 | -7% | 7% | -5% | 11%[57.1 µM] | 50µM* | -5%
CCOc1ccccc1NC1=C(Cl)C(=O)N(c2ccc(OC)cc2)C1=O | -4% | -15% | ? | -11% | -22% | 10%
CCOC(=O)C1CCN(C(=O)c2cc(-c3ccncc3)nc3ccccc23)CC1 | -3% | -5% | 12% | 0% | / | 5%
O=C1C(Cl)=C(Nc2ccccc2O)C(=O)N1c1ccccc1 | -12% | -4% | ? | 45µM* | 22µM* | 20%
C/C(CC(=O)Nc1ccc2ccccc2c1)=N\NC(=O)c1cnccn1 | -7% | 5% | -8% | ? | -19% | 10%
CCCCC1=CC2=CC(=O)C(C)(OC(=O)C3CCCC3)C(=O)C2=CO1 (stereo not drawn) | -4% | -9% | -18% | -45% | 71µM*! | -6%
C/C(=N\Nc1nccnc1Cl)c1ccc([N+](=O)[O-])cc1 | 0% | -4% | -13% | -6% | 79µM* | 2%
Cc1ccc2oc(C(=O)N(C)Cc3ccon3)c(C)c2c1 | -7% | -2% | 5% | 14% | 4% | -2%
CCOCCCn1c(=S)[nH]c2cc(C(=O)NCCc3ccc(OC)c(OC)c3)ccc2c1=O | -6% | 3% | -2% | 24% | -9% | -12%
SMILES | GCN5L2 inh | TrxR1 substrate | VDR inh | rTrxR1 inhibitor | Sfp inh | GLS inhibitor
Cc1scc(C(=O)N/N=C/c2ccsc2)c1C | 2% | 2% | -9% | 6% | 5% | 5%
O=[N+]([O-])c1cc(-c2ncccn2)c([N+](=O)[O-])s1 | -11% | -17% | 35µM* | 2µM* | ? | 22%
COc1ccc(C2=NC(c3ccc(Cl)cc3)C(c3ccc(Cl)cc3)N2C(=O)N2CCNC(=O)C2)c(OC(C)C)c1 (stereo not drawn) | -21% | / | 50µM* | / | -22% | /
COC(=O)C1(C(=O)OC)CC2=C[C@H](CC2=O)Cc2ccccc2[C@@H]1C[N+](=O)[O-] | / | / | 50µM*! | / | -14% | /
O=C(Nc1ccc(C(=O)NCc2ccccc2)cc1)C1=CSCCO1 | -11% | -2% | 5% | 9% | 4% | 7%
CNc1oc(Cc2ccccc2)nc1S(=O)(=O)c1ccc(Cl)cc1 | 3% | -3% | 0% | 11µM* | -23% | 14%
NC(=O)C[C@H](N)c1cn([C@@H](CC(N)=O)C(=O)N2CCNCC2)nn1 | -1% | -5%[57.1 µM] | -16% | 24% | / | -8%
O=C(/C=C/c1ccc2c(c1)OCO2)c1cccnc1 | -12% | -15% | ? | ? | 2% | 0%
FC(F)(F)c1cccc(NC(=S)NNC(=S)NCc2ccccc2)c1 | -8% | -6% | ? | 0% | 45µM* | 33%
Cn1nc(SCC(=O)O)sc1=S | -4% | -9% | -4% | -1% | 23% | 16%
O=c1oc2c(CN3CCCCC3)c(O)ccc2c2c1CCCC2 | -6% | i | -20% | -33% | 2% | 34%
Nc1ncc2c(n1)-c1cc(Cl)ccc1SC2 | 1% | -9% | -13% | 26%[57.1 µM] | -3% | 1%
CC1CN(S(=O)(=O)c2ccc(F)cc2)CN1C(=O)N1CCOCC1 (stereo not drawn) | -1% | 10%[57.1 µM] | -6% | 35%[57.1 µM] | 8% | -11%
Cc1ccc(C(=O)NC(=S)Nc2ccc(Oc3ccc(Cl)cc3)cc2)cc1 | -20% | 5% | 8% | 6% | 11% | -2%
COc1ccc(C(=O)COC(=O)CCC(=O)Nc2ccc(C(C)=O)cc2)cc1 | -1% | 1% | -2% | 8% | 2% | -1%
COc1cc2nc(CN(C)CC(=O)Nc3ccc(N4CCOCC4)cc3)[nH]c(=O)c2cc1OC | -4% | -4%[57.1 µM] | -14% | 14%[57.1 µM] | 3.5µM* | 41%
O=C1Nc2cccnc2N(C(=O)CCl)c2ccccc21 | -13% | -5% | 3% | 13µM* | -5% | -1%
O=C(NCc1nc2ccccc2[nH]1)c1c(F)c(F)c(F)c(F)c1F | -7% | 8%[57.1 µM] | 1% | 19%[57.1 µM] | 13% | 3%
COc1cccc(-c2ccc3ncnc(NCCNC(C)=O)c3c2)c1 | -12% | / | -8% | / | 20% | /
Cc1nn(-c2ccccn2)c2nc(-c3cccs3)cc(C(=O)NCc3ccco3)c12 | -1% | 145% | -14% | -18% | ? | 2%
